In paper PMC9838217, “Structure of SALL4 zinc finger domain reveals link between AT-rich DNA binding and Okihiro syndrome”:
Positions count from the first letter of the chain named.

How the values were obtained:
Assay in all cases: HT-SELEX; high values mean tight binding
Conditions in all cases: protein: recombinant; vector His6-GST; dsDNA, one strand shown
[1] = biological target: T1, SALL4 ZFC4 WT (HT-SELEX) (Mus musculus, UniProt Q8BX22 870-940)
T1 sequence: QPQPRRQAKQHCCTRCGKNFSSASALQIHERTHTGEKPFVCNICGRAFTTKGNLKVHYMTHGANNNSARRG
In short: (§1)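 Library DNA (1.5 µg in cycle one, 200 ng in later cycles) was incubated with 1 µg of purified recombinant mouse SALL4 zinc finger cluster 4, residues 870–940, in 100 µl buffer (10 mM Tris–HCl pH 7.5, 50 mM NaCl, poly(dI-dC), DTT) at room temperature for 10 min. Up to 6 rounds of Ni2+ bead capture, washing, PCR amplification and reselection were run in triplicate. Reads from MiSeq sequencing were scanned for 6-mers. For each canonical k-mer, binding signal is its read fraction as fold change versus the original random library.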

[2] = biological target: T2, SALL4 ZFC4 R900W (HT-SELEX) (Mus musculus, UniProt Q8BX22 870-940, R900W)
T2 sequence: T1 sequence with R31W
In short: as §1

[3] = biological target: T3, SALL4 ZFC4 G921D (HT-SELEX) (Mus musculus, UniProt Q8BX22 870-940, G921D)
T3 sequence: T1 sequence with G52D
In short: as §1

CAACCA
binding signal [1]: 0.686 ± 0.0177 fold-change vs cycle 0
binding signal [2]: 0.804 ± 0.0166 fold-change vs cycle 0
binding signal [3]: 0.877 ± 0.0338 fold-change vs cycle 0

GCGTAA
binding signal [1]: 0.494 ± 0.0275 fold-change vs cycle 0
binding signal [2]: 0.556 ± 0.0061 fold-change vs cycle 0
binding signal [3]: 0.651 ± 0.033 fold-change vs cycle 0

CCCGAA
binding signal [1]: 0.314 ± 0.0034 fold-change vs cycle 0
binding signal [2]: 0.403 ± 0.0174 fold-change vs cycle 0
binding signal [3]: 0.512 ± 0.0767 fold-change vs cycle 0

ATCCGA
binding signal [1]: 0.684 ± 0.0383 fold-change vs cycle 0
binding signal [2]: 0.781 ± 0.0221 fold-change vs cycle 0
binding signal [3]: 0.89 ± 0.0142 fold-change vs cycle 0

AGACAC
binding signal [1]: 0.683 ± 0.0462 fold-change vs cycle 0
binding signal [2]: 0.821 ± 0.037 fold-change vs cycle 0
binding signal [3]: 0.923 ± 0.0183 fold-change vs cycle 0

TATTAA
binding signal [1]: 5.02 ± 0.457 fold-change vs cycle 0
binding signal [2]: 2.69 ± 0.232 fold-change vs cycle 0
binding signal [3]: 2.25 ± 0.285 fold-change vs cycle 0

CAGGAC
binding signal [1]: 0.423 ± 0.0322 fold-change vs cycle 0
binding signal [2]: 0.487 ± 0.0192 fold-change vs cycle 0
binding signal [3]: 0.578 ± 0.0205 fold-change vs cycle 0

ATATTA
binding signal [1]: 4.97 ± 0.422 fold-change vs cycle 0
binding signal [2]: 2.59 ± 0.139 fold-change vs cycle 0
binding signal [3]: 2.22 ± 0.236 fold-change vs cycle 0

ATATCG
binding signal [1]: 1.31 ± 0.0501 fold-change vs cycle 0
binding signal [2]: 1.15 ± 0.0369 fold-change vs cycle 0
binding signal [3]: 1.194 ± 0.00992 fold-change vs cycle 0

TCCAAA
binding signal [1]: 1.1 ± 0.0395 fold-change vs cycle 0
binding signal [2]: 1.19 ± 0.0233 fold-change vs cycle 0
binding signal [3]: 1.17 ± 0.00926 fold-change vs cycle 0

AATTTA
binding signal [1]: 2.91 ± 0.251 fold-change vs cycle 0
binding signal [2]: 2.35 ± 0.145 fold-change vs cycle 0
binding signal [3]: 2.04 ± 0.225 fold-change vs cycle 0

GGTTGA
binding signal [1]: 0.753 ± 0.0201 fold-change vs cycle 0
binding signal [2]: 0.876 ± 0.0229 fold-change vs cycle 0
binding signal [3]: 0.9303 ± 0.00634 fold-change vs cycle 0

AACCGG
binding signal [1]: 0.336 ± 0.0219 fold-change vs cycle 0
binding signal [2]: 0.391 ± 0.0169 fold-change vs cycle 0
binding signal [3]: 0.498 ± 0.0509 fold-change vs cycle 0

GAAACC
binding signal [1]: 0.748 ± 0.0342 fold-change vs cycle 0
binding signal [2]: 0.843 ± 0.0163 fold-change vs cycle 0
binding signal [3]: 0.916 ± 0.0216 fold-change vs cycle 0

GACATC
binding signal [1]: 0.75 ± 0.0336 fold-change vs cycle 0
binding signal [2]: 0.879 ± 0.011 fold-change vs cycle 0
binding signal [3]: 0.967 ± 0.0135 fold-change vs cycle 0

CGTTAC
binding signal [1]: 0.817 ± 0.0239 fold-change vs cycle 0
binding signal [2]: 0.932 ± 0.0341 fold-change vs cycle 0
binding signal [3]: 0.941 ± 0.0136 fold-change vs cycle 0

CACAAG
binding signal [1]: 0.713 ± 0.0143 fold-change vs cycle 0
binding signal [2]: 0.853 ± 0.0253 fold-change vs cycle 0
binding signal [3]: 0.901 ± 0.0111 fold-change vs cycle 0

CTGAGC
binding signal [1]: 0.348 ± 0.00959 fold-change vs cycle 0
binding signal [2]: 0.42 ± 0.0161 fold-change vs cycle 0
binding signal [3]: 0.535 ± 0.0354 fold-change vs cycle 0

ACTGGG
binding signal [1]: 0.468 ± 0.0365 fold-change vs cycle 0
binding signal [2]: 0.547 ± 0.0062 fold-change vs cycle 0
binding signal [3]: 0.615 ± 0.0193 fold-change vs cycle 0

AGCGAG
binding signal [1]: 0.337 ± 0.0112 fold-change vs cycle 0
binding signal [2]: 0.393 ± 0.0228 fold-change vs cycle 0
binding signal [3]: 0.519 ± 0.0797 fold-change vs cycle 0

AAAGCC
binding signal [1]: 0.465 ± 0.0355 fold-change vs cycle 0
binding signal [2]: 0.543 ± 0.0413 fold-change vs cycle 0
binding signal [3]: 0.65 ± 0.0602 fold-change vs cycle 0

GAACGA
binding signal [1]: 0.753 ± 0.0422 fold-change vs cycle 0
binding signal [2]: 0.856 ± 0.0556 fold-change vs cycle 0
binding signal [3]: 0.9 ± 0.0297 fold-change vs cycle 0

AGAACC
binding signal [1]: 0.8 ± 0.0457 fold-change vs cycle 0
binding signal [2]: 0.93 ± 0.0272 fold-change vs cycle 0
binding signal [3]: 0.981 ± 0.014 fold-change vs cycle 0

AGGTTA
binding signal [1]: 1.49 ± 0.0813 fold-change vs cycle 0
binding signal [2]: 1.57 ± 0.127 fold-change vs cycle 0
binding signal [3]: 1.44 ± 0.162 fold-change vs cycle 0

CGACTC
binding signal [1]: 0.311 ± 0.0133 fold-change vs cycle 0
binding signal [2]: 0.391 ± 0.0309 fold-change vs cycle 0
binding signal [3]: 0.53 ± 0.0873 fold-change vs cycle 0

ACGAGT
binding signal [1]: 0.767 ± 0.0224 fold-change vs cycle 0
binding signal [2]: 0.897 ± 0.033 fold-change vs cycle 0
binding signal [3]: 0.922 ± 0.0421 fold-change vs cycle 0

AAATAA
binding signal [1]: 3.25 ± 0.208 fold-change vs cycle 0
binding signal [2]: 2.56 ± 0.166 fold-change vs cycle 0
binding signal [3]: 2.14 ± 0.25 fold-change vs cycle 0

GCCAAA
binding signal [1]: 0.353 ± 0.00667 fold-change vs cycle 0
binding signal [2]: 0.404 ± 0.0166 fold-change vs cycle 0
binding signal [3]: 0.545 ± 0.0739 fold-change vs cycle 0

AAGGCA
binding signal [1]: 0.566 ± 0.0136 fold-change vs cycle 0
binding signal [2]: 0.683 ± 0.00728 fold-change vs cycle 0
binding signal [3]: 0.777 ± 0.0437 fold-change vs cycle 0

GCTGTA
binding signal [1]: 0.574 ± 0.0425 fold-change vs cycle 0
binding signal [2]: 0.653 ± 0.0229 fold-change vs cycle 0
binding signal [3]: 0.75 ± 0.0402 fold-change vs cycle 0

ATTATA
binding signal [1]: 4.99 ± 0.594 fold-change vs cycle 0
binding signal [2]: 2.65 ± 0.265 fold-change vs cycle 0
binding signal [3]: 2.25 ± 0.311 fold-change vs cycle 0

TCAGAA
binding signal [1]: 1.27 ± 0.0471 fold-change vs cycle 0
binding signal [2]: 1.37 ± 0.0562 fold-change vs cycle 0
binding signal [3]: 1.28 ± 0.0614 fold-change vs cycle 0

GGATAA
binding signal [1]: 1.38 ± 0.0543 fold-change vs cycle 0
binding signal [2]: 1.52 ± 0.0741 fold-change vs cycle 0
binding signal [3]: 1.34 ± 0.114 fold-change vs cycle 0

AAGTAG
binding signal [1]: 1.32 ± 0.0481 fold-change vs cycle 0
binding signal [2]: 1.52 ± 0.0706 fold-change vs cycle 0
binding signal [3]: 1.39 ± 0.0907 fold-change vs cycle 0

TATAAA
binding signal [1]: 3.97 ± 0.451 fold-change vs cycle 0
binding signal [2]: 2.53 ± 0.209 fold-change vs cycle 0
binding signal [3]: 2.14 ± 0.302 fold-change vs cycle 0

GTCTGA
binding signal [1]: 0.754 ± 0.0534 fold-change vs cycle 0
binding signal [2]: 0.884 ± 0.0322 fold-change vs cycle 0
binding signal [3]: 0.945 ± 0.0454 fold-change vs cycle 0

ACCTCG
binding signal [1]: 0.423 ± 0.0256 fold-change vs cycle 0
binding signal [2]: 0.498 ± 0.00774 fold-change vs cycle 0
binding signal [3]: 0.604 ± 0.0431 fold-change vs cycle 0

TGACCA
binding signal [1]: 0.72 ± 0.0319 fold-change vs cycle 0
binding signal [2]: 0.823 ± 0.0121 fold-change vs cycle 0
binding signal [3]: 0.899 ± 0.0281 fold-change vs cycle 0

CATCCC
binding signal [1]: 0.525 ± 0.0193 fold-change vs cycle 0
binding signal [2]: 0.59 ± 0.0178 fold-change vs cycle 0
binding signal [3]: 0.652 ± 0.049 fold-change vs cycle 0

ATTGCC
binding signal [1]: 0.502 ± 0.0233 fold-change vs cycle 0
binding signal [2]: 0.566 ± 0.0263 fold-change vs cycle 0
binding signal [3]: 0.699 ± 0.0539 fold-change vs cycle 0

GGTACA
binding signal [1]: 0.743 ± 0.0263 fold-change vs cycle 0
binding signal [2]: 0.823 ± 0.0156 fold-change vs cycle 0
binding signal [3]: 0.894 ± 0.0191 fold-change vs cycle 0

AGAGTA
binding signal [1]: 1.47 ± 0.0798 fold-change vs cycle 0
binding signal [2]: 1.61 ± 0.0906 fold-change vs cycle 0
binding signal [3]: 1.46 ± 0.121 fold-change vs cycle 0
